Source: PubChem
The list is not random: actives were taken first. Their share in the collection is about 2.2%.
TDP43 rescue: rescues yeast growth from TDP-43 toxicity; Potency, µM (top dose mostly 46.1 µM), usual class: activators; hit rate 1.8% among 410,000; TDP-43 expressing yeast growth rescue, BacTiter-Glo, 24 h; also: nearly all actives have a fitted effect of over 50% in size
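In this qHTS, compounds that restore growth of yeast expressing TDP-43 appear as activators. Cells (OD600=0.02, galactose medium, raffinose-pregrown) are incubated with compound 24 hr at 30 deg C and growth is quantified by BacTiter-Glo.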
Abeta yeast res: restores growth of yeast expressing A-beta42 peptide; Potency, µM (top dose mostly 46.1 µM), usual class: activators; AID 1347071; hit rate 0.063% among 410,000; yeast expressing A-beta42, growth rescue, OD600, 48 h; response scale: 0% DMSO, 100% iron-clioquinol control; also: nearly all actives have a fitted effect of over 55% in size
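Yeast growth medium received pinned compounds, then yeast cells expressing toxic A-beta were added; plates incubated at 30 C for 48 hr. Growth read as absorbance at 600 nm, normalized to DMSO and equimolar FeCl3 plus clioquinol controls.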
FUS yeast rescue: suppressors of FUS proteinopathy in yeast. S. cerevisiae FUS-expressing, growth rescue, OD600, 24 h. Potency, µM (doses to about 76.6 µM), usual class: activators. hit rate 0.24% among 390,000; also: nearly all actives have a fitted effect of over 55% in size
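Compound concentration series was pinned onto galactose-induced FUS-expressing yeast seeded at OD 0.005. Plates sat 24hr at 30C; absorbance at 600 nm gave growth. DMSO served as background control.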
Mito fusion yeast: mitochondrial division inhibition or fusion activation. S. cerevisiae fusion-defective mutant growth rescue, CellTiterGlo 48 h. hit rate 0.23% among 320,000. AID 485298. Potency, µM (highest dose often 46.1 µM), actives largely listed as activators; also: nearly all actives have a fitted effect of over 45% in size
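Read-out: ATP-based luminescence (CellTiterGlo, 10 min ambient) reporting growth of fusion-defective ts yeast after 48 hours at 37C on glycerol/ethanol YPEG medium in the presence of compound.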
aSyn yeast inh: rescues yeast growth from alpha-synuclein toxicity | Potency, µM (titrated, usually from 46.1 µM), hits mostly activators | Yeast expressing alpha-synuclein, growth rescue, BacTiter-Glo, 24 h | hit rate 0.14% among 370,000; also: nearly all actives have a fitted effect of over 65% in size
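Readout is rescue of growth in alpha-synuclein-expressing yeast, so inhibitors of toxicity appear as activators. Growth after 24 hr at 30 deg C in galactose medium is quantified by luminescence.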
Each line names hits and unclear results; the compound was inactive in the other large screens. Calls follow the shape of the dose curve; as a rule, active = well fitted curve in the direction sought with a large enough effect; inconclusive = small, poorly fitted or top-dose-only effect, or another doubt; inactive = no such curve, though single readings can be large; an effect the other way counts as inactive or inconclusive.

CC(=O)c1c(C)[nH]c(C(=O)OCc2cccc(C)c2)c1C	TDP43 rescue inconclusive, Mito fusion yeast 35µM
Nc1nc(-c2cccs2)c(-c2cccs2)s1	TDP43 rescue 16µM
O=S(=O)(NCCc1csc(-c2ccc(C(F)(F)F)cc2)n1)c1ccc2c(c1)OCCO2	TDP43 rescue 25µM, Abeta yeast res inconclusive, Mito fusion yeast inconclusive
COc1cccc(CN2CCC(C(=O)NC(C)c3cccc4ccccc34)CC2)c1 (stereo not given)	none (no result: Mito fusion yeast)
CCOC(=O)C1=NOC(C(=O)NCc2ccccc2)(C(=O)c2ccc(OC)cc2)C1 (stereo not given)	none (no result: TDP43 rescue, Abeta yeast res, Mito fusion yeast, aSyn yeast inh)
CCOc1ccc(N(CC(=O)Nc2c(C)n(C)n(-c3ccccc3)c2=O)S(=O)(=O)c2cccc3cccnc23)cc1	none (no result: TDP43 rescue, Abeta yeast res, Mito fusion yeast, aSyn yeast inh)
Cn1c(O)c(N=NC(=O)c2ccccc2O)c2ccccc21	TDP43 rescue 16µM
Cc1ccc(C2=NNC(=O)C(c3ccc(Cl)cc3)C2)cc1 (stereo not given)	TDP43 rescue 22µM
CC1CCCCC1NC(=S)NC(=O)c1cccs1 (stereo not given)	Abeta yeast res 10µM
COc1ccc(/C=N/NC(=O)c2ccn[nH]2)cc1COc1ccc(Cl)cc1	TDP43 rescue 17.8µM
Nc1c(Cl)cnc(C(Cl)(Cl)Cl)c1Cl	TDP43 rescue 12.6µM
CC(C)C[C@H](NC(=O)c1nc[nH]c1C(=O)NC(c1ccccc1)c1ccccc1)C(=O)OC(C)(C)C	FUS yeast rescue 14µM
COc1ccccc1NC(=O)C(=O)NCCc1csc(-c2cccc(F)c2)n1	none (no result: Mito fusion yeast, aSyn yeast inh)
COc1ccc(/C=C2/C(=O)OCc3cc(OC)c(OC)cc32)cc1	TDP43 rescue 20µM, Mito fusion yeast inconclusive
C=C(C)Cn1c(=S)[nH]c2ccccc2c1=O	TDP43 rescue 13µM
O=C1CC(SCc2nc3ccccc3[nH]2)C(=O)N1c1ccc(F)c(Cl)c1 (stereo not given)	TDP43 rescue 13µM (no result: aSyn yeast inh)
O=C(c1cnn(-c2ccccc2)c1)c1cc(F)ccc1O	TDP43 rescue 10µM
Cc1cc(C)nc(NC(=O)/C=C/c2ccccc2Cl)n1	none
O=C(NCCC(NS(=O)(=O)OCC(Cl)(Cl)Cl)c1ccccc1)C(F)(F)F (stereo not given)	none
Cc1ccc2c(c1)c(N=O)c(O)n2Cc1ccc(Cl)cc1	Mito fusion yeast 10µM
CC(C)(C)OC(=O)N1CCC(NC(=O)c2nc[nH]c2C(=O)NC2CCN(C(=O)OC(C)(C)C)CC2)CC1	FUS yeast rescue 11µM
COc1ccc(-n2c(C)cc(/C=C3\SC(=S)N(Cc4ccco4)C3=O)c2C)cc1	none
O=C(c1ccco1)N1CCN(S(=O)(=O)c2c(Cl)cccc2Cl)CC1	TDP43 rescue 16µM
CCCCCCCCN(CCCCCCCC)c1ccc(/C=C/c2ccnc3ccccc23)cc1	none (no result: TDP43 rescue, Abeta yeast res, FUS yeast rescue, Mito fusion yeast)
S=c1[nH]nc(-c2cc(-c3ccccc3)n[nH]2)n1N=Cc1c[nH]c2ccccc12	none (no result: TDP43 rescue, Abeta yeast res, Mito fusion yeast, aSyn yeast inh)
O=C(COc1ccc2ccccc2c1Br)N1CCCC1	TDP43 rescue 11µM
COc1c(-c2ccc(O)c(O)c2)oc2cc(O)cc(O)c2c1=O	Mito fusion yeast 0.63µM
O=C(COc1ccccc1C(=O)Nc1ccccc1)Nc1ccccc1Br	none (no result: TDP43 rescue, Abeta yeast res, FUS yeast rescue, Mito fusion yeast)
COc1ccccc1CNC(=O)COc1ccc(Br)c(C)c1	TDP43 rescue 18µM
Cc1cccn2c(=O)c3cc(C(=O)N4CCCCC4)sc3nc12	TDP43 rescue 11µM
Cc1[nH]n(-c2ccccc2)c(=S)c1C=Nc1cccc([N+](=O)[O-])c1	none
Nc1ccc2c(c1)C(=O)c1ccc(Cl)cc1-2	none (no result: Mito fusion yeast)
Cc1ccc(NC(=O)[C@@H]2CC(=O)O[C@@H]2c2ccccc2)c(C)c1	none (no result: TDP43 rescue, Abeta yeast res, Mito fusion yeast, aSyn yeast inh)
COc1ccc2nc3ccccc3nc2c1N	TDP43 rescue inconclusive
CC(=O)C[n+]1cccc2cc(Cl)ccc21	none (no result: TDP43 rescue, Abeta yeast res, FUS yeast rescue, Mito fusion yeast)
CC(c1nc2ccccc2n1Cc1ccccc1)N1CCCCC1 (stereo not given)	none
